Reference: PubChem BioAssay (NCI)
Compounds without any hit were thinned out: in the full panel of roughly 83,000, 20% have a hit.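 The test compound was applied at a single concentration to cells in 96-well plates for 48 hours, and percent growth was recorded.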 Values without a mark were called inactive. Activity calls are given as the source filed them. Rule for the calls: active = growth percent below 10; inactive = the rest.

tested on: NCI-H460 lung; assay: NCI-60 one-dose screen, 48 h (100 = growth as untreated, 0 = no growth, -100 = all killed); conditions: 10 µM

Row | SMILES | growth
1 | Clc1ccc(Nc2ccnc(NCCCNc3ccnc4cc(Cl)ccc34)n2)cc1 | -28.8% (active)
2 | Oc1[nH]c2cc(Cl)ccc2c1/C=c1/ccc2c(c1)N=C(c1cc(F)cc(F)c1)N=2 | 6.1% (active)
3 | CSc1nn(-c2ccccc2)c2ncnc(Oc3ccccc3)c12 | 103%
4 | Cc1cc2c(C)c3cc(C)c(N)cc3nc2cc1N | -20.5% (active)
5 | CCOC(=O)C1(CC(C)C)CCOC1=O (stereo not drawn) | 103%
6 | COc1ccc(Nc2cc(C)nc(NCCCNc3ccnc4cc(Cl)ccc34)n2)cc1 | -4.78% (active)
7 | CCCCCCCCCCCCCCCC(=O)OC1[C@@H](OC(=O)CCCCCCCCCCCCCCC)[C@@H](C(=O)N[C@@H](CCCCN)C(=O)OC)O[C@H]1n1cnc2c(=O)[nH]c(NC(=O)C(C)C)nc21 (stereo partly drawn) | 101%
8 | COc1cc(Nc2ccnc(NCCNc3ccnc4cc(Cl)ccc34)n2)cc(OC)c1 | 27.8%
9 | Cc1cc(Nc2ccc(Cl)cc2)nc(NCCCNc2ccnc3cc(Cl)ccc23)n1 | -44.9% (active)
10 | COc1cc2cc3c(nc2cc1OC)CCN3Cc1ccc(NC(=O)Nc2cc(C(F)(F)F)cc(C(F)(F)F)c2)cc1 | 63.3%
11 | CC(C)=CCc1cc(O)cc2c1OC(C=C(C)C)C1=C2C(=O)C2=C(NCCS2(=O)=O)C1=O (stereo not drawn) | 3.29% (active)
12 | CC(C)=CCc1cc(O)cc2c1OC(C=C(C)C)C1=C2C(=O)C2=C(C1=O)S(=O)(=O)CCN2 (stereo not drawn) | 31.4%
13 | COc1ccc(Nc2ccnc(NCCNc3ccnc4cc(Cl)ccc34)n2)cc1 | 47.4%
